Compound activity: PubChem BioAssay, several laboratories
Gli-Sufu block = Gli-Sufu pathway antagonists, primary screen, luciferase luminescence, Sufu-KO-LIGHT cells, uHTS | Sufu-KO-LIGHT fibroblasts, Gli luciferase reporter luminescence | inhibition, % at 5 µM | 340,000 tested, 0.74% active | AID 588413, 2011;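 active = inhibition above about 55%, limit read from the data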;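 note: 0% = DMSO-treated cells and 100% = wells with medium but no cells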
697 NFkB inh = inhibitors of PMA/ionomycin-induced NF-kB reporter, 697 cells, primary screen, B-cell NF-kB inhibitor project, cell-based, luminescence, uHTS; 330,000 tested, 0.33% active; inhibition, % at 4 µM; 697 B-cell NF-kB luciferase reporter, 16 h; in the data active = inhibition above about 35%
esBAF inh = Bmi1 luciferase reporter increase in mESCs, primary screen, esBAF inhibitor project, mouse ES cells, Bmi1 luciferase knock-in, single point; 24 h; 100% = twice the neutral-well signal; reporter increase, % at 12.5 µM; 350,000 tested, 2% active; in the data active = activation above about 40%;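 note: 0% = median of the plate's neutral control wells and 100% = double that signal; a rise in the Bmi1 reporter signal indicates esBAF inhibition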
Jurkat NFkB inh = inhibitors of induced NF-kB luciferase reporter, primary screen, TCR NF-kB activation inhibitor project, cell-based, luminescence, uHTS. inhibition, % at 4 µM. 330,000 tested, 0.53% active. Jurkat, PMA/ionomycin-induced NF-kB luciferase reporter; in the data active = inhibition above about 50%
SMARCA2 act = SMARCA2 (BRM) function activators, primary screen, cell-based, luminescence, high throughput; MG213 cells, MMTV-luciferase reporter, dexamethasone, overnight; activation, % at 9.1 µM; 370,000 tested, 1% active; AID 652017, 2013; in the data active = activation above about 7.8%;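 note: 0% = vehicle wells and 100% = reference activator wells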
SMARCA2 conf = SMARCA2 (BRM) function activators, confirmation, cell-based, luminescence, triplicate; MG213 cells, MMTV-luciferase with dexamethasone, overnight; MG213 cells expressing E1A, Rb sequestered; DMSO wells 0%, reference activator 100%; 3,500 tested, 30% active; activation, % at 9.1 µM; shares compounds with SMARCA2 act; AID 652260, 2013;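 active = activation above its plate's cutoff, the mean activation of tested wells plus 3 SD, cut at about 7.9% in these data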
VP16 Luc act = GAL4-VP16 luciferase reporter activation, counter-screen for SMARCA2 (BRM) activator project, cell-based, pG5luc, luminescence, high throughput; shares compounds with SMARCA2 act; HEK293 GAL4-VP16 pG5luc reporter; scaled: DMSO wells 0%, SAHA wells 100%; activation, % at 9.1 µM; 3,500 tested, 41% active; AID 686939, 2013;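 active = activation above the solvent-only control well mean plus 3 SD, averaged across control plates, cut at about 5.2% in these data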
Active calls of the source: *; / = no result given. The list is not random: actives were taken first. Their share in the collection is about 3.3%.

SMILES	Gli-Sufu block	697 NFkB inh	esBAF inh	Jurkat NFkB inh	SMARCA2 act	SMARCA2 conf	VP16 Luc act
COc1ccc(CN(C)C[C@H]2OCCCC[C@@H](C)Oc3ccc(NC(=O)c4ccncc4)cc3C(=O)N([C@H](C)CO)C[C@H]2C)cc1	/	/	-5	/	/	/	/
Cc1ccc(S(=O)(=O)Nc2ccc3c(c2)CC(=O)N([C@H](C)CO)C[C@H](C)[C@@H](CN(C)C(=O)Nc2c(C)noc2C)O3)cc1	/	/	-4	/	/	/	/
Cc1ccc(S(=O)(=O)N(C)C[C@H]2Oc3ccc(NC(=O)CCCN(C)C)cc3CC(=O)N([C@@H](C)CO)C[C@H]2C)cc1	/	/	1	/	/	/	/
O=c1cc(-c2ccccc2)oc2cc(O)c(O)c(O)c12	-84	-49	-8	-24	8.3*	9.4*	13*
Cc1cc2c([nH]c3ccccc32)c2c1OC(C)(C)C=C2	-48	-66	92*	-82	8.3*	14*	7.9*
CO[C@@H]1CN(C)C(=O)c2cc(NC(=O)Nc3cccc(F)c3)ccc2OC[C@@H](C)N(C(=O)Nc2cccc(F)c2)C[C@H]1C	/	/	10	/	/	/	/
Nc1cccc(O)c1	-13	17	-9	-9	9.7*	5	1
Cc1noc(C)c1NC(=O)Nc1ccc2c(c1)C(=O)N([C@@H](C)CO)C[C@H](C)[C@@H](CN(C)Cc1ccc(-c3ccccc3)cc1)O2	/	/	0	/	/	/	/
O=C(Nc1nncs1)C1COc2ccccc2O1 (configuration not stated)	-15	-19	/	-17	9.0*	4	5
Cc1ccc(NC(=O)c2ccc(C(=O)c3ccccc3)cc2)nc1	-23	9	-11	-38	-1	/	/
C[C@@H]1CCCCO[C@H](CN(C)C(=O)Cc2ccccc2)[C@H](C)CN([C@@H](C)CO)C(=O)c2cc(NC(=O)NC3CCCCC3)ccc2O1	/	/	0	/	/	/	/
Cc1ccc(O)c(NC(=S)NC(=O)c2ccccc2Cl)c1	-2	-2	/	-23	0	/	/
Cc1ccc2c(c1)cc(CN(Cc1ccco1)C(=O)N1CCOCC1)c1nnnn12	-21	2	7	10	8.6*	12*	3
Cc1nn(-c2cccc(C(F)(F)F)c2)c(Cl)c1/C=N/Nc1cccc(C(=O)O)c1	-188	/	/	/	12*	10*	16*
CCOC(=O)c1cnc2c(C)cccc2c1NCc1ccco1	5	-61	-5	-13	1	/	/
c1ccc(-n2cnc3cc(NCc4ccco4)ccc32)cc1	-54	-111	/	-38	9.6*	5	8.2*
Cc1ccc(C(=O)Nc2nnc(C)s2)cc1	-61	-89	/	-51	13*	6	16*
O=C(CC(=O)NCCc1ccccc1)NCCc1ccccc1	-18	10	-2	9	2	/	/
C[C@H]1CN([C@@H](C)CO)C(=O)Cc2cc(NS(=O)(=O)c3ccccc3)ccc2O[C@H]1CN(C)Cc1ccc(C(=O)O)cc1	/	/	-7	/	/	/	/
COc1ccc(/C=C(/C(=O)c2cccs2)N2C=CC=CC2=C(C#N)C#N)cc1	-14	/	/	/	15*	-14	11*
CNc1nnc(-c2cc3ccccc3oc2=O)s1	-120	-87	0	-62	8.3*	13*	14*
CC(C)NC(=O)N(C)C[C@@H]1Oc2ccc(NC(=O)Nc3ccc(F)cc3)cc2CC(=O)N([C@H](C)CO)C[C@@H]1C	/	/	-2	/	/	/	/
C/C(=N/NC(=O)c1ccco1)c1cccc(NC(=O)c2ccc(C)o2)c1	1	3	15	4	8.8*	-1	3
Cc1ccnc2nc(C(=O)Nc3nc4ccccc4s3)nn12	-56	-156	-16	-56	11*	7	11*
OCC1OC(n2cnc3c(NCc4ccccc4O)ncnc32)C(O)C1O (configuration not stated)	31	/	/	/	-2	/	/
SMILES	Gli-Sufu block	697 NFkB inh	esBAF inh	Jurkat NFkB inh	SMARCA2 act	SMARCA2 conf	VP16 Luc act
CN1CCN(c2ccc(Nc3ccnc4cc(Cl)ccc34)cc2)CC1	39	8	-10	-15	16*	28*	0
C/C(=N/NC(=O)c1ccc(Br)o1)c1cccc(NC(=O)c2ccc(C)o2)c1	2	-6	/	-32	13*	0	3
CCS(=O)(=O)Nc1ccc2c(c1)C(=O)N(C)[C@H]1CC[C@@H](CC(=O)N3CCOCC3)O[C@@H]1CO2	/	/	4	/	/	/	/
Cc1ccccc1NC(=O)c1sc(NC(=O)C2CC2)nc1C	9	-16	10	3	8.4*	1	0
Cc1cc(Cl)ccc1NC(=S)NCCc1ccc(Cl)cc1	28	-1	-2	0	-4	/	/
CO[C@H](CN(C)C(=O)Nc1ccc(C(F)(F)F)cc1)[C@H](C)CN(Cc1ccccc1Cl)[C@@H](C)CO	/	/	-2	/	/	/	/
COc1ccc(CCNC(=O)C(=O)N/N=C/c2cccs2)cc1OC	-30	-25	10	-5	14*	-1	-1
C[C@H]1CCCCO[C@H](CN(C)Cc2ccc(C(F)(F)F)cc2)[C@@H](C)CN([C@@H](C)CO)C(=O)c2cc(N(C)C)ccc2O1	/	/	-3	/	/	/	/
O=C(NC1CC1)c1cccc(NC(=O)C2CCCCC2)c1	6	/	-1	/	8.1*	0	1
CCOCCCNC(=O)c1cc2c(s1)-c1ccccc1SC2	7	10	1	-11	0	/	/
